PubChem BioAssay AID1159580 (chemical genetic matrix, 2015)
The whole screen tested about 5,500 compounds, of which about 2,000 (36%) were called active. Not shown: some 18% with an inconclusive outcome. No stated cut-off is given here; in the data, active means normalized growth mostly below about 0.91 (no sharp cut-off); inconclusive means no clear call, values can overlap the other calls; inactive means mostly above about 0.92. The list shows a part of the results.

Assay: chemical genetic growth profiling, strain panel (AID 1159580);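 further: tested at 20 µM; growth read once vehicle control cultures reached saturation at 30 °C; 1 = growth at the plate median or of vehicle wells; lower values mean less growth of the strain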
Settings: growth OD
[1] = S. cerevisiae deletion strains, locus YHR030C, strain SLT2, active compounds read low

Measured: normalized growth

CCCN(CCC)S(=O)(=O)c1ccc(C(=O)NCC(=O)O)cc1
inactive: S. cerevisiae deletion strains, locus YAL013W, strain DEP1, active compounds read low 1.01 | S. cerevisiae deletion strains, locus YBR229C, strain ROT2, active compounds read low 1 | S. cerevisiae deletion strains, locus YDL101C, strain DUN1, active compounds read low 1 | S. cerevisiae deletion strains, locus YDL134C, strain PPH21, active compounds read low 0.996 | S. cerevisiae deletion strains, locus YDR150W, strain NUM1, active compounds read low 0.907 | S. cerevisiae deletion strains, locus YEL061C, strain CIN8, active compounds read low 1.02 | S. cerevisiae deletion strains, locus YGR078C, strain PAC10, active compounds read low 0.998 | [1] 1.03 | S. cerevisiae deletion strains, locus YHR087W, strain rtc3, active compounds read low 1.02 | S. cerevisiae deletion strains, locus YJR043C, strain POL32, active compounds read low 0.996 | S. cerevisiae deletion strains, locus YJR075W, strain HOC1, active compounds read low 1.02 | S. cerevisiae deletion strains, locus YKL190W, strain CNB1, active compounds read low 0.996 | S. cerevisiae deletion strains, locus YLR039C, strain RIC1, active compounds read low 0.993 | S. cerevisiae deletion strains, locus YLR058C, strain SHM2 (second series), active compounds read low 1.01 | S. cerevisiae deletion strains, locus YLR085C, strain ARP6, active compounds read low 0.984 | S. cerevisiae deletion strains, locus YLR262C, strain YPT6, active compounds read low 1.01 | S. cerevisiae deletion strains, locus YML094W, strain GIM5, active compounds read low 1 | S. cerevisiae deletion strains, locus YMR219W, strain ESC1, active compounds read low 1 | S. cerevisiae deletion strains, locus YMR263W, strain SAP30, active compounds read low 0.989 | S. cerevisiae deletion strains, locus YNL153C, strain GIM3, active compounds read low 1 | S. cerevisiae deletion strains, locus YNL298W, strain CLA4 (second series), active compounds read low 1.02 | S. cerevisiae deletion strains, locus YNL322C, strain KRE1, active compounds read low 1.01 | S. cerevisiae deletion strains, locus YNR030W, strain Alg12, active compounds read low 1.01 | S. cerevisiae deletion strains, locus YPL055C, strain LGE1, active compounds read low 1.02 | S. cerevisiae deletion strains, locus YPL241C, strain CIN2, active compounds read low 1 | S. cerevisiae deletion strains, locus YPR135W, strain CTF4, active compounds read low 1.01 | S. cerevisiae strains, strain wild type, active compounds read low 1.01

CC1(C)N([O-])[N+](=O)C1(C)Br (configuration not stated)
inactive: S. cerevisiae deletion strains, locus YAL021C, strain ccr4, active compounds read low 0.967 | S. cerevisiae deletion strains, locus YAL026C, strain drs2, active compounds read low 0.99 | S. cerevisiae deletion strains, locus YAL030W, strain snc1, active compounds read low 1 | S. cerevisiae deletion strains, locus YBL061C, strain skt5, active compounds read low 0.981 | S. cerevisiae deletion strains, locus YBR009C, strain hhf1, active compounds read low 0.995 | S. cerevisiae deletion strains, locus YBR023C, strain chs3, active compounds read low 0.983 | S. cerevisiae deletion strains, locus YBR171W, strain sec66, active compounds read low 0.968 | S. cerevisiae deletion strains, locus YBR231C, strain swc5, active compounds read low 0.988 | S. cerevisiae deletion strains, locus YBR279W, strain paf1, active compounds read low 0.995 | S. cerevisiae deletion strains, locus YCL011C, strain gbp2, active compounds read low 0.965 | S. cerevisiae deletion strains, locus YCL016C, strain dcc1, active compounds read low 0.99 | S. cerevisiae deletion strains, locus YCL061C, strain MRC1, active compounds read low 1 | S. cerevisiae deletion strains, locus YCL069W, strain vba3, active compounds read low 0.969 | S. cerevisiae deletion strains, locus YCR088W, strain abp1, active compounds read low 0.967 | S. cerevisiae deletion strains, locus YDL005C, strain med2, active compounds read low 0.978 | S. cerevisiae deletion strains, locus YDL040C, strain nat1, active compounds read low 0.992 | S. cerevisiae deletion strains, locus YDR001C, strain nth1, active compounds read low 0.987 | S. cerevisiae deletion strains, locus YDR069C, strain doa4, active compounds read low 0.992 | S. cerevisiae deletion strains, locus YDR137W, strain rgp1, active compounds read low 1.07 | S. cerevisiae deletion strains, locus YDR159W, strain sac3, active compounds read low 0.98 | S. cerevisiae deletion strains, locus YDR195W, strain ref2 0.972 | S. cerevisiae deletion strains, locus YDR297W, strain sur2, active compounds read low 0.987 | S. cerevisiae deletion strains, locus YDR334W, strain swr1, active compounds read low 0.969 | S. cerevisiae deletion strains, locus YDR335W, strain msn5, active compounds read low 0.968 | S. cerevisiae deletion strains, locus YDR392W, strain spt3, active compounds read low 0.906 | S. cerevisiae deletion strains, locus YEL003W, strain gim4, active compounds read low 0.984 | S. cerevisiae deletion strains, locus YEL037C, strain rad23, active compounds read low 0.982 | S. cerevisiae deletion strains, locus YEL061C, strain CIN8 (second series), active compounds read low 0.973 | S. cerevisiae deletion strains, locus YER015W, strain faa2, active compounds read low 0.962 | S. cerevisiae deletion strains, locus YER016W, strain bim1, active compounds read low 0.992 | S. cerevisiae deletion strains, locus YER111C, strain swi4, active compounds read low 0.996 | S. cerevisiae deletion strains, locus YER155C, strain BEM2 (second series), active compounds read low 0.974 | S. cerevisiae deletion strains, locus YFR010W, strain ubp6, active compounds read low 0.979 | S. cerevisiae deletion strains, locus YGL167C, strain pmr1, active compounds read low 0.987 | S. cerevisiae deletion strains, locus YGL173C, strain kem1, active compounds read low 0.984 | S. cerevisiae deletion strains, locus YGL227W, strain vid30, active compounds read low 0.982 | S. cerevisiae deletion strains, locus YGL240W, strain doc1, active compounds read low 0.994 | S. cerevisiae deletion strains, locus YGL253W, strain hxk2, active compounds read low 0.982 | S. cerevisiae deletion strains, locus YHR013C, strain ard1, active compounds read low 0.977 | S. cerevisiae deletion strains, locus YHR027C, strain rpn1, active compounds read low 0.991 | [1] 0.966 | S. cerevisiae deletion strains, locus YHR079C, strain IRE1, active compounds read low 0.966 | S. cerevisiae deletion strains, locus YHR142W, strain chs7, active compounds read low 0.968 | S. cerevisiae deletion strains, locus YJL092W, strain hpr5, active compounds read low 0.963 | S. cerevisiae deletion strains, locus YJL095W, strain BCK1 (second series), active compounds read low 0.973 | S. cerevisiae deletion strains, locus YJL095W, strain BCK1, active compounds read low 0.975 | S. cerevisiae deletion strains, locus YJL115W, strain asf1, active compounds read low 0.979 | S. cerevisiae deletion strains, locus YJL129C, strain trk1, active compounds read low 0.976 | S. cerevisiae deletion strains, locus YJL154C, strain vps35, active compounds read low 0.969 | S. cerevisiae deletion strains, locus YJL164C, strain tpk1, active compounds read low 0.995 | S. cerevisiae deletion strains, locus YJL166W, strain qcr8, active compounds read low 0.988 | S. cerevisiae deletion strains, locus YJL187C, strain SWE1, active compounds read low 1.01 | S. cerevisiae deletion strains, locus YJR066W, strain TOR1, active compounds read low 0.907 | S. cerevisiae deletion strains, locus YKL160W, strain elf1, active compounds read low 0.998 | S. cerevisiae deletion strains, locus YKR026C, strain gcn3, active compounds read low 0.984 | S. cerevisiae deletion strains, locus YKR091W, strain srl3, active compounds read low 0.995 | S. cerevisiae deletion strains, locus YLL001W, strain dnm1, active compounds read low 1 | S. cerevisiae deletion strains, locus YLL026W, active compounds read low 0.986 | S. cerevisiae deletion strains, locus YLL041C, strain sdh2, active compounds read low 0.99 | S. cerevisiae deletion strains, locus YLR027C, strain aat2, active compounds read low 1 | S. cerevisiae deletion strains, locus YLR113W, strain HOG1, active compounds read low 0.993 | S. cerevisiae deletion strains, locus YLR221C, strain rsa3, active compounds read low 0.985 | S. cerevisiae deletion strains, locus YLR258W, strain gsy2, active compounds read low 0.985 | S. cerevisiae deletion strains, locus YLR262C, strain YPT6 (second series), active compounds read low 1.03 | S. cerevisiae deletion strains, locus YLR320W, strain mms22, active compounds read low 0.985 | S. cerevisiae deletion strains, locus YLR342W, strain FKS1, active compounds read low 0.978 | S. cerevisiae deletion strains, locus YLR357W, strain rsc2, active compounds read low 0.999 | S. cerevisiae deletion strains, locus YLR370C, strain arc18, active compounds read low 0.982 | S. cerevisiae deletion strains, locus YLR384C, strain iki3, active compounds read low 0.986 | S. cerevisiae deletion strains, locus YML120C, strain ndi1, active compounds read low 0.984 | S. cerevisiae deletion strains, locus YMR058W, strain fet3, active compounds read low 0.994 | S. cerevisiae deletion strains, locus YMR125W, strain sto1, active compounds read low 0.974 | S. cerevisiae deletion strains, locus YMR129W, active compounds read low 0.992 | S. cerevisiae deletion strains, locus YMR205C, strain PFK2, active compounds read low 0.998 | S. cerevisiae deletion strains, locus YMR231W, strain pep5, active compounds read low 0.96 | S. cerevisiae deletion strains, locus YNL071W, strain lat1, active compounds read low 0.973 | S. cerevisiae deletion strains, locus YNL183C, strain NPR1, active compounds read low 0.912 | S. cerevisiae deletion strains, locus YNL209W, strain ssb2, active compounds read low 0.989 | S. cerevisiae deletion strains, locus YNL248C, strain rpa49, active compounds read low 0.992 | S. cerevisiae deletion strains, locus YNL322C, strain KRE1 (second series), active compounds read low 0.979 | S. cerevisiae deletion strains, locus YNR049C, strain mso1, active compounds read low 0.99 | S. cerevisiae deletion strains, locus YOR001W, strain rrp6, active compounds read low 0.988 | S. cerevisiae deletion strains, locus YOR070C, strain gyp1, active compounds read low 0.976 | S. cerevisiae deletion strains, locus YOR080W, strain dia2, active compounds read low 0.985 | S. cerevisiae deletion strains, locus YOR083W, strain WHI5, active compounds read low 0.994 | S. cerevisiae deletion strains, locus YOR106W, strain vam3, active compounds read low 0.966 | S. cerevisiae deletion strains, locus YOR231W, strain MKK1, active compounds read low 0.977 | S. cerevisiae deletion strains, locus YOR265W, strain rbl2, active compounds read low 0.993 | S. cerevisiae deletion strains, locus YOR270C, strain vph1, active compounds read low 1.01 | S. cerevisiae deletion strains, locus YOR290C, strain snf2, active compounds read low 0.987 | S. cerevisiae deletion strains, locus YPL051W, strain arl3, active compounds read low 0.985 | S. cerevisiae deletion strains, locus YPL078C, strain atp4, active compounds read low 0.986 | S. cerevisiae deletion strains, locus YPL106C, strain sse1, active compounds read low 0.977 | S. cerevisiae deletion strains, locus YPL240C, strain hsp82, active compounds read low 0.97 | S. cerevisiae deletion strains, locus YPL256C, strain CLN2, active compounds read low 0.956
